This is a sample that favours compounds with a hit; in the whole collection about 3.6% have one here.
mHTT-CaM PPI inh – disrupts binding of mutant huntingtin to calmodulin; AlphaScreen His-mHTT/GST-CaM binding, luminescence; inhibition, % at 15 µM; 3.6% of 190,000 active; AID 1671202;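 note: 0% = both proteins with DMSO and 100% = one protein alone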
Pf apPOL inh – Pf-apPOL DNA polymerase inhibition; Recombinant Pf-apPOL, molecular beacon fluorescence, 1.5 h; inhibition, % at 10 µM; 0.25% of 210,000 active; AID 1794808
* hit, by the source's call; . = not tested or not shown. Cut-off read from the data, not from the text of the source: active = inhibition above about 50%; inactive = the rest.

SMILES | mHTT-CaM PPI inh | Pf apPOL inh
COc1cccc(CNC(=O)NCCC2CCN(S(=O)(=O)c3ccc(F)cc3)CC2)c1 | 30.3 | 4.3
COc1ccccc1N(C)c1cc2c(c3c1ccn3C)C1CCC2C1 (stereo not drawn) | 83.1* | 1.8
Cn1cccc1C(=O)N1CCC(CCOc2ccccc2)CC1 | 57.5* | -7.3
Cc1nc(-c2ccccc2F)sc1C(=O)NC(C)C | -6.0 | -9.9
O=C(Cc1ccccc1F)N1CCCn2nc(-c3ccc(Cl)cc3)cc2C1 | 29.5 | -15.6
O=S(=O)(Cc1ccc(F)cc1)N(CCc1cccs1)C1CC1 | -48.9 | -0.5
Cc1ccccc1N1CCC(C(=O)NCc2cccnc2)C1=O (stereo not drawn) | -1.0 | -0.2
Cn1ccc(CNC(=O)COc2ccc(Br)cc2)n1 | -6.3 | 1.0
O=C(Nc1cccc(-c2nc3ncccc3o2)c1)c1cccc(Cl)c1Cl | 20.0 | -8.2
Cc1nn(C2CCS(=O)(=O)C2)c2nc(-c3ccco3)cc(C(=O)NCC3CCCO3)c12 (stereo not drawn) | -2.9 | -5.4
CN(C)c1ccc(/C=C/C=C2/SC(=N)NC2=O)cc1 | 62.0* | 1.6
O=C(NCCC1=CCCCC1)c1ccc(OCC(=O)C2CC2)cc1 | -11.3 | -16.5
CCOCc1ccc(O)c2ncccc12 | 100.3* | -4.3
COCCC1CCN(C(=O)C(C)c2ccccc2)CC1 (stereo not drawn) | 1.0 | 1.0
CC1(C)CC(=O)C2=C(C1)NC1=C(C(=O)c3ccccc31)C2c1ccc(Br)cc1 (stereo not drawn) | 60.0* | -10.6
O=C(Cn1c(=O)cnc2cc(C(=O)NC3CCCC3)ccc21)NCc1ccc(F)cc1F | 9.6 | 0.6
O=C(CSc1nnc(-c2cccc(S(=O)(=O)N3CCOCC3)c2)o1)c1ccccc1 | -1.8 | -2.4
Cc1ccc(-c2cc(O)cc3sc(=O)oc23)cc1 | 75.0* | -4.3
COc1ccc(NC(=O)C2CN(S(=O)(=O)C3CC3)CC23CCCCC3)cc1 (stereo not drawn) | 57.9* | 9.3
O=C(NCCCNc1ccc(Cl)cc1[N+](=O)[O-])c1ccccc1F | 15.4 | -4.0
COc1ccc(OC)c(/C=C/C(=O)Nc2ccc(Cl)cc2[N+](=O)[O-])c1 | 15.0 | -1.8
Cc1ccc(C(=O)CN2C(=C(O)c3ccccc3)C(=O)c3ccccc3S2(=O)=O)c(C)c1 | 59.4* | -6.6
Cc1cc(Nc2ccc(C(N)=O)cc2)n2nc(C)c(-c3ccccc3)c2n1 | 74.4* | -5.9
O=C(Nc1ccccc1-c1nc2ccccc2s1)c1cc(=O)c2ccccc2o1 | 3.0 | -1.0
CC1=NN(C(=O)c2cc(Br)ccc2O)C(O)(c2ccccc2)C1 (stereo not drawn) | 98.0* | -9.2
SMILES | mHTT-CaM PPI inh | Pf apPOL inh
COc1ccc(NC(=O)c2cc3ccc(OC)cc3oc2=Nc2ccc(C(=O)O)cc2)c(OC)c1 | 8.0 | -3.0
CCCC(=O)N1CCc2c(c(C(=O)NCc3ccc(Cl)cc3)nn2C)C1 | 83.9* | -9.6
O=c1[nH]c(/C=C/c2ccc(Cl)cc2)nc2ccccc12 | -0.8 | -2.1
CCN(CC)c1ccc(C2C(C(=O)Nc3ccccn3)=C(C)NC3=C2C(=O)CCC3)cc1 (stereo not drawn) | 15.0 | -2.4
CCOc1ccc(N2CC(C(=O)N3CCCCC3C)CC2=O)cc1 (stereo not drawn) | -6.1 | 0.5
CCC(=O)NC(c1ccc(C(C)C)cc1)c1cc([N+](=O)[O-])c2cccnc2c1O (stereo not drawn) | 100.0* | -7.6
O=C(NC(Nc1ccccc1)C(Cl)(Cl)Cl)c1cccc(Cl)c1 (stereo not drawn) | 23.0 | -1.2
O=C(c1ccco1)N1CCc2nc3cc(-c4ccccc4Cl)[nH]n3c(=O)c2C1 | 2.3 | -1.4
COc1ccc(C2CC(c3ccccc3Cl)Nc3ncnn32)cc1 (stereo not drawn) | -8.6 | 1.6
O=C(c1cccs1)N1CCCCC1c1nncn1-c1ccccc1 (stereo not drawn) | -2.2 | -4.1
O=[N+]([O-])c1ccc(SC2=NCCS2)c([N+](=O)[O-])c1 | . | -0.9
CCS(=O)(=O)c1ccccc1C(=O)Nc1cccc(-c2nc3ccccc3o2)c1 | 38.7 | 0.4
O=S(=O)(N=C1SCCS1)c1ccccc1 | -1.0 | -13.7
CCOC(=O)N1CCc2c(sc(NC(=O)c3cc(C)on3)c2C(=O)OC)C1 | -12.1 | -2.0
O=C(O)c1cc2c3c(c1)C1C=CCC1C(c1ccc(F)cc1)N3CC1CC=CC21 (stereo not drawn) | 96.0* | -1.8
COc1ccc2[nH]c(C(=O)Nc3ccccc3)cc2c1 | 3.9 | 0.7
COC(=O)c1ccc2c(c1)CC(CNC(=O)c1ccc(C)cc1C)O2 (stereo not drawn) | -4.7 | -3.9

Screens from PubChem BioAssay.
